# ChEMBL document CHEMBL1201862, “PubChem BioAssay data set” (2004)
# About 64,000 (15%) of roughly 420,000 compounds were called active. Roughly 27% stayed inconclusive and do not appear here. The rule behind the calls is not given here. Many of the other results were omitted from the sample, so actives are more common in it than they were.
# Target: Tyrosyl-DNA phosphodiesterase 1 (Homo sapiens) (UniProt Q9NUW8)
# Experiment: qHTS for Inhibitors of human tyrosyl-DNA phosphodiesterase 1 (TDP1): qHTS in cells in absence of CPT.
# Assay type: functional
# Sequence of Tyrosyl-DNA phosphodiesterase 1 (Homo sapiens) (Q9NUW8 whole entry): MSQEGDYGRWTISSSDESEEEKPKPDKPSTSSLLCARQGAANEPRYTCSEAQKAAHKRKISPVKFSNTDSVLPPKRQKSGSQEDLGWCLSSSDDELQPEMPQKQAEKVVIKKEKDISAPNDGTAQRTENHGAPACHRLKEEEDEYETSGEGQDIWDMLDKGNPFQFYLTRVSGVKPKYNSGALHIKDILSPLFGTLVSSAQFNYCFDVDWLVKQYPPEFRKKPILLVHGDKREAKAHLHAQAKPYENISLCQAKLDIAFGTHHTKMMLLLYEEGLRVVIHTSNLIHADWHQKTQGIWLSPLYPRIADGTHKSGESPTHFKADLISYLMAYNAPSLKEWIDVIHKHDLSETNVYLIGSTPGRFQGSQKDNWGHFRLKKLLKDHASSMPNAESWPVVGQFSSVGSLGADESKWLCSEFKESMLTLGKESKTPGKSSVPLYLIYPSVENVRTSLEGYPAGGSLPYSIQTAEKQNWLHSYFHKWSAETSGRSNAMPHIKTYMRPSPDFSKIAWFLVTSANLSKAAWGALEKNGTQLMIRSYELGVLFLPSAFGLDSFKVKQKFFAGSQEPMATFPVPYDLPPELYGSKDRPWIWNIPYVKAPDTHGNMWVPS
row,SMILES,Potency
1,ICCCCN1C=S(CI)c2ccccc21 (stereo not drawn),8.91 µM (active)
2,CC(C)C(C)c1cccc2c1NC=S2C(C)C(C)C (stereo not drawn),5.62 µM (active)
3,CCOc1ccc(N2C(=O)c3ccccc3N/C2=C\N2CCN(C(=O)c3ccco3)CC2)cc1,10 µM (active)
4,CN(C)c1ccc(/C=C/c2cccc3c2N(CCCCI)C=S3/C=C/c2ccc(N(C)C)cc2)cc1 (stereo not drawn),15.8 µM (active)
5,O=C(/C=C/c1ccc(Cl)cc1)c1cccs1,7.5 µM (active)
6,COc1ccc(OC)c(/C=C/c2cccc3c2N(CCCCI)C=S3/C=C/c2cc(OC)ccc2OC)c1 (stereo not drawn),7.08 µM (active)
7,Cc1cccc2c1N(CCCCI)C=S2C (stereo not drawn),3.98 µM (active)
8,COc1ccccc1/C=C/C(=O)c1cccs1,5.96 µM (active)
